IL-1B inflam inh = blocks inflammasome-driven IL-1 beta release; activity change, % at 57.5 µM; 360,000 compounds, 4.7% hits; AID 743279; THP-1 LPS/ATP IL-1B secretion, AlphaLISA, 16 h; stronger effect = lower value; in the data active = activity change below about -50%; inconclusive = mostly about -30% to -49%
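Secreted IL-1B measured by AlphaLISA bead assay after 16 h compound exposure of THP-1 cells; compounds (final up to 57.5 uM) added 1 h before LPS (250 ng/mL) and ATP (1.25 mM) stimulation; lower signal means less secretion.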
HT1080 IDH1KD tx = HT-1080 IDH1 knockdown cell toxicity (counter line) | Potency, µM (series often up to 46.1 µM), without a hit: at the top dose activity, negative = toxicity, hits mostly cytotoxic | HT-1080 IDH1 knockdown viability, ATP luminescence, 48 h | 360,000 compounds, 2% hits | AID 686971;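 also: potency is read from the fitted curve at half-maximal effect; 0% = DMSO wells and -100% = cell-free medium wells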
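IDH1KD HT-1080 cells, 750/well, RPMI + 5% FBS; compound pinned after 2 h settling; 48 h, 37 °C; CellTiter-Glo luminescence; % activity normalised to DMSO and no-cell wells; curves fitted, classed by r2 and efficacy.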
DT40 TDP1 CPT = DT40-hTDP1 cell growth loss with CPT | chicken DT40 Tdp1-/-;hTDP1 cells + 20 nM CPT, ATP luminescence, 48 h | Potency, µM (series often up to 46.2 µM), for inactives: at the top dose activity change, negative = growth inhibition, most hits filed as inhibitors | 420,000 compounds, 12% hits; also: potency is read from the fitted curve at half-maximal effect; nearly all actives have a fitted effect of over 55% in size
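Chicken DT40 Tdp1-/- cells stably complemented with human TDP1 were seeded at 400 cells/well in medium containing 20 nM camptothecin, exposed to pin-transferred compounds, and grown at 37 °C for at least 48 hr. Viability was read as ATP luminescence.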
DT40 TDP1 no CPT = qHTS for Inhibitors of human tyrosyl-DNA phosphodiesterase 1 (TDP1): qHTS in cells in absence of CPT. DT40 Tdp1-/- hTDP1 cells, no CPT, ATP luminescence, 48 h. Potency, µM (top dose mostly 46.2 µM), inactives show at the highest dose activity change, negative = growth inhibition, most hits filed as inhibitors. 420,000 compounds, 15% hits. AID 686978, 2013; also: potency is read from the fitted curve at half-maximal effect; nearly all actives have a fitted effect of over 55% in size
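No-CPT arm: Tdp1-/-;hTDP1 DT40 cells (400/well) plus compounds, incubated ≥48 hr at 37 °C. Readout CellTiter-Glo luminescence.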
HT1080-NT tox = kills 2HG-producing HT-1080-NT fibrosarcoma cells | HT-1080-NT fibrosarcoma viability, CellTiter-Glo ATP luminescence, 48 h | Potency, µM (doses to about 46.1 µM), without a hit: at the highest dose activity, negative = less viability, hits mostly cytotoxic | 360,000 compounds, 1.6% hits;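 also: NT is the 2HG producing partner of a matched IDH1 knockdown line; potency is read from the fitted curve at half-maximal effect; 0% = DMSO-treated cells and -100% = media-only wells without cells; nearly all actives have a fitted effect of over 55% in size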
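A 48-hour cytotoxicity screen used HT-1080-NT cells plated 2 hours before compound delivery. ATP-based CellTiter-Glo luminescence measured viability, normalized to DMSO and no-cell controls.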
* = called active by the depositor; ? = inconclusive; . = no result shown; ! = not active in a repeat. Most compounds without a hit are left out; they make up all but 19% or so of the library. Unless noted, calls follow the shape of the dose curve; as a rule, active = well fitted curve in the direction sought with a large enough effect; inconclusive = small, poorly fitted or top-dose-only effect, or another doubt; inactive = no such curve, though single readings can be large; an effect the other way counts as inactive or inconclusive. Unless noted, % is scaled to controls: 0 for no effect and ±100 for the full control effect.

SMILES | IL-1B inflam inh | HT1080 IDH1KD tx | DT40 TDP1 CPT | DT40 TDP1 no CPT | HT1080-NT tox
COC(=O)c1c(-c2ccc(OC)c(OC)c2)csc1N | 16 | -4% | -20% | -18% | 3%
CCC(=O)NC(c1ccccc1Cl)c1c(O)ccc2ccccc12 (stereo unspecified) | 18 | -28% | 16µM* | ? | -22%
OC(COC(c1ccccc1)c1ccccc1)CN1CCOCC1 (stereo unspecified) | -3 | -12% | ? | ? | 1%
N#Cc1ccc(C(C(=O)NC2CCCCC2)n2c(=O)c(-c3cc4ccccc4[nH]3)nc3ccccc32)cc1 (stereo unspecified) | -2 | -21% | 15µM* | 15µM* | -25%
CC1(OC(=O)C2CCCC2)C(=O)C=C2C=C(c3ccsc3)N(Cc3ccccc3)C=C2C1=O (stereo unspecified) | 25 | -7% | ? | 18µM* | -2%
CCN(CC)S(=O)(=O)c1ccc(C(=O)NCCN2C(=O)S/C(=C\c3cccnc3)C2=O)cc1 | 15 | -8% | ? | 18µM* | -1%
C[C@]1(CO)CCC[C@@]2(C)C1CC[C@@H](CO)[C@@H]2CCc1ccoc1 (stereo partly specified) | 0 | 1% | ? | ? | -1%
COc1ccc(OC)c(NC(=O)CSC2=Nc3ccccc3C3=NC(CC(=O)NCc4ccc5c(c4)OCO5)C(=O)N23)c1 (stereo unspecified) | . | . | ? | 23µM* | .
CC1=C(/C=C/C(C)=C/C=C/C(C)=C/CO)C(C)(C)CCC1 | -21 | ? | ? | 21µM*! | -4%
COc1ccc(S(=O)(=O)N2CCCC2C(=O)NCc2cccs2)cc1 (stereo unspecified) | 19 | 0% | -27% | -22% | 2%
CO[C@H]1/C=C/O[C@@]2(C)Oc3c(C)c(O)c4c(O)c(c5c(c4c3C2=O)NC2(CCN(CC(C)C)CC2)N=5)=NC(=O)/C(C)=C\C=C\[C@H](C)[C@H](O)[C@@H](C)[C@@H](O)[C@@H](C)[C@H](OC(C)=O)[C@@H]1C | -14 | -28% | ? | 21µM* | ?
CC1CCC2(CC1)NC(=O)N(CC(=O)Nc1cccc(S(=O)(=O)N3CCCCC3)c1)C2=O (stereo unspecified) | -4 | -22% | ? | 23µM* | -13%
O=C(CNC(=O)c1cccs1)c1ccc(F)cc1 | -19 | 0% | -4% | -13% | 2%
O=C(CSc1ccc(-c2cccc([N+](=O)[O-])c2)nn1)NC1CCCC1 | 8 | 12% | 6% | -27% | 15%
Cc1nc2cccnc2n1-c1cccc(C(=O)NCc2cccc(Cl)c2)c1 | . | . | 21µM* | 18µM* | .
N#Cc1ccccc1OCC(=O)N1CCN(c2ccccc2F)CC1 | . | . | -19% | -14% | .
COc1ccc(Cl)cc1NC(=O)Cn1c(=O)n(Cc2ccco2)c(=O)c2ccc(C(=O)NC3CCCC3)cc21 | . | . | -8% | -11% | .
COC(=O)CCCC1=CC2=CC(=O)C(C)(OC(=O)c3cccs3)C(=O)C2=CN1C1CC1 (stereo unspecified) | -3 | 1% | -4% | 0% | 9%
CCCc1cc(C(=O)N2CCCC(N3CCN(c4ccccc4F)CC3)C2)n(C)n1 (stereo unspecified) | 18 | -13% | ? | ? | 4%
O=C(CN1CCN(S(=O)(=O)N2CCCCCC2)CC1)Nc1ccc(F)cc1 | -15 | -13% | 2% | -18% | -12%
COc1ccc(-c2c(C#N)c(N)n(N)c(=O)c2C#N)cc1Cl | -13 | -3% | 8% | ? | -12%
CCCCN(C)CCCNC(=O)Cn1cc2c(n1)-c1c(oc(C(=O)N3CCCC3)c1C)CC2 | 10 | -1% | ? | ? | 8%
COc1ccc(CCNc2ncnc3c2cnn3-c2ccc(C)c(Cl)c2)cc1 | . | . | 21µM* | ? | .
Cc1ccc(CNc2nc(C)nc3sc4c(c23)CCC4)cc1 | 3 | 0% | 23µM* | 18µM* | 3%
COc1cc(C(=O)N/N=C/c2cc([N+](=O)[O-])cs2)cc(OC)c1OC | 22 | 1.5µM* | 0.82µM* | 1µM* | 2.9µM*
CCOC(=O)COc1ccc2c(c1)c(C(C)=O)c(C)n2-c1ccc(OC)cc1 | 11 | -10% | ? | -23% | 0%
